# Source: PubChem BioAssay
# ClpP mod: qHTS Assay for Activators of ClpP; ATP-dependent Clp protease proteolytic subunit (Bacillus subtilis (strain 168)), P80244; Potency, µM (top dose mostly 57.5 µM), for the others: at the top dose activity change, negative = active; 340,000 compounds, 1.9% hits; purified B. subtilis ClpP, FRET peptide cleavage, 20 min; active = well fitted falling curve with a large enough effect; inconclusive = small, poorly fitted or top-dose-only effect; inactive = no such curve, though single readings can be large or run the other way; note: the source files actives as falling curves though it sought activators and does not explain the sign; nearly all actives have a fitted effect of over 65% in size
# Target sequence (P80244 whole entry, looked up): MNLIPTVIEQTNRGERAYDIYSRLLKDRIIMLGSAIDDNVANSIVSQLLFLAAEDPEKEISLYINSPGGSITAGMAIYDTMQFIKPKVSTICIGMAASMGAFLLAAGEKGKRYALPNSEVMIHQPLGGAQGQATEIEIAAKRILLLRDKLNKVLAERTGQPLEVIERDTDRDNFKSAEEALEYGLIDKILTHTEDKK
#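 Buffer: 100 mM Tris/HCl pH8, 100 mM KCl, 0.05% low protease BSA, 2.5% glycerol, 0.01% Tween-20. ClpP 10 microg/mL final; 20 min RT; delta FRET normalized to ADEP and DMSO controls.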
# TDP1 cell noCPT: qHTS for Inhibitors of human tyrosyl-DNA phosphodiesterase 1 (TDP1): qHTS in cells in absence of CPT; AID 686978, 2013; 420,000 compounds, 15% hits; DT40 Tdp1-/- hTDP1 cells, no CPT, ATP luminescence, 48 h; Potency, µM (series often up to 46.2 µM), for the others: at the highest dose activity change, negative = growth inhibition, actives largely listed as inhibitors; note: % is set by controls: 0 for no effect and ±100 for the full control effect; nearly all actives have a fitted effect of over 55% in size
#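 Cells were dispensed at 400 per well, compounds added by pin tool, plates incubated ≥48 hr at 37 °C, then CellTiter-Glo added for 30 min at room temperature before luminescence reading. Line: DT40 Tdp1-/- complemented with hTDP1; camptothecin omitted.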
# TDP1 block: TDP1 (human) enzyme inhibition | Q9NUW8 | recombinant TDP1, AlphaScreen DNA substrate cleavage | Potency, µM (series often up to 130 µM), for the others: at the top dose activity change, negative = inhibition, usual class: inhibitors | 350,000 compounds, 0.28% hits | AID 485290; note: % is set by controls: 0 for no effect and ±100 for the full control effect; nearly all actives have a fitted effect of over 40% in size
#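 Recombinant human Tdp1 (E. coli-expressed, 1 nM final) preincubated with compounds 15 min at room temperature, then 5'-biotin/3'-phosphotyrosine-FITC DNA substrate (15 nM final) added for 5 min. AlphaScreen beads (10 ug/ml final) added 10 min; cleavage lowers signal.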
# DT40 TDP1 CPT: DT40-hTDP1 cell growth loss with CPT | chicken DT40 Tdp1-/-;hTDP1 cells + 20 nM CPT, ATP luminescence, 48 h | Potency, µM (doses to about 46.2 µM), for inactives: top-dose activity change, negative = growth inhibition, actives largely listed as inhibitors | 420,000 compounds, 12% hits | AID 686979; note: % is set by controls: 0 for no effect and ±100 for the full control effect; nearly all actives have a fitted effect of over 55% in size
#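 Cell growth measured by CellTiter-Glo luminescence after a minimum 48 h, 37 C compound exposure with 20 nM CPT in Tdp1-knockout DT40 cells stably expressing hTDP1, seeded 400/well; qHTS titration format.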
# * hit, by the source's call; u = inconclusive; x = no result given; [ ] = another dose, or the depositor's remark. Only some compounds are listed: those with a hit (about 17% of all), similar ones and a draw of the others. Unless noted, calls come from the whole dose curve; as a rule, active = well fitted curve in the direction sought with a large enough effect; inconclusive = small, poorly fitted or top-dose-only effect, or another doubt; inactive = no such curve, though single readings can be large; an effect the other way counts as inactive or inconclusive. Potency is the fitted concentration of half-maximal effect.
SMILES,ClpP mod,TDP1 cell noCPT,TDP1 block,DT40 TDP1 CPT
CSc1cccc(NC(=S)N(CCCN2CCCC2)Cc2cccn2Cc2ccc(Cl)cc2)c1,x,9.2µM*,7.9%,u
COc1cccc(-c2cn3c(n2)sc2cc(C(=O)NCCC4=CCCCC4)ccc23)c1,4.3%,6.51µM*,3.9%,13µM*
COC(=O)[C@]12CCCCC=C1N(Cc1ccccc1)C(=O)[C@H](CC(=O)NCc1cccc3ccccc13)C2,-5.2%,18.4µM*,x,u
CCCC(=O)Nc1ccc2nc(SCC(=O)N3CCCC3)sc2c1,x,u,2.6%,-25.7%
CCCS(=O)(=O)N1CCCC(C(=O)Nc2ccc3c(c2)CCC3)C1 (centres undefined),0.8%,-13.5%,-5.9%,u
COc1ccc(NC(=O)c2cccnc2N2CCCC2)cc1,0.7%,u,-4.7%,u
O=C(COc1ccc(Br)cc1Cl)N1CCN(c2ccccn2)CC1,-23.7%,-7.4%,2.2%,-1.3%
CCOC(=O)c1c(C)[nH]c(C)c1S(=O)(=O)N1c2ccccc2CC1C (centres undefined),-1.4%,u,7.1%,u
O=C(NNC(=O)C1C2CCCCC21)c1coc(=O)c(Br)c1 (centres undefined),3.7%,4.11µM*,3.1%,4.11µM*
COCCNC(=O)C(=O)Nc1ccc2c(c1)N(S(=O)(=O)c1cccs1)CCC2,0.7%,1.46µM*,0.3%,1.84µM*
Cc1cc(C)cc(N2C(=O)CSC2c2ccccn2)c1 (centres undefined),-17.2%,4.0%,1.1%,12.8%
COc1ccc(-c2cc(C)no2)cc1S(=O)(=O)Nc1cccc(C)c1,0.2%,-25.9%,3.3%,-8.8%
CC(=O)Nc1ccc(NC(=O)C(C)OC(=O)c2cccc(S(=O)(=O)N3CCCCCC3)c2)cc1 (centres undefined),1.5%,u,-7.6%,-24.3%
Cc1ccccc1NC(=O)Cc1nc(CCl)cs1,-2.0%,-29.9%,5.3%,u
COc1ccccc1N1Cc2ccccc2C1,-2.3%,16.4µM*,11.2%,25.9µM*
Cc1cc(Cl)ccc1OCC(=O)Nc1c(Cl)ccc2nsnc12,-1.8%,x,-0.6%,x
CCc1ccc(NCc2cc3cc4c(cc3n(CC(=O)Nc3ccccc3Cl)c2=O)OCO4)cc1,4.2%,x,5.6%,x
CC(C)OCCCNC(=O)c1ccc2c(c1)NC(=O)c1ccccc1S2,0.6%,-22.3%,4.9%,-28.6%
Cc1cc(C)nc(NNS(=O)(=O)c2ccc(F)c(Cl)c2)n1,0.1%,u,-7.1%,23.1µM*
COc1cccc(-c2cnc(C(O)c3ccc(-c4ccccc4)cc3)[nH]2)c1 (centres undefined),-9.2%,u,x,u
O=C(Nc1ccc(-n2nncc2-c2ccco2)cc1)c1cc2ccccc2oc1=O,0.1%,2.7%,39.8µM*,9.6%
COc1ccccc1NS(=O)(=O)c1cccc(-n2c(O)c(C=Nc3ccccc3C(=O)O)c3ccccc3c2=O)c1,x,13µM*,3.6%,u
CC(Nc1oc(-c2ccc(COc3ccccc3)o2)nc1C#N)c1ccccc1 (centres undefined),4.4%,9.2µM*,6.8%,6.51µM*
CCOC(=O)c1c(C)oc2ccc(N(C(=O)c3ccncc3)S(=O)(=O)c3ccc(F)cc3)cc12,0.2%,x,x,x
Cc1ccc(NS(=O)(=O)c2cccs2)nc1,3.6%,9.0%,0.7%,-7.4%
SMILES,ClpP mod,TDP1 cell noCPT,TDP1 block,DT40 TDP1 CPT
COc1cc(OC)cc(-c2c(-c3cccs3)c3cc(-c4ccc(N(C)C)nc4)ccc3n2C)c1,4.9%,20.6µM*,2.4%,23.1µM*
OCCC1CN(Cc2ccc3cc(Cl)ccc3n2)CCN1Cc1ccsc1 (centres undefined),x,u,5.4%,13µM*
CCCCCCNc1cc2n(c(=O)n1)CCc1cc(OC)c(OC)cc1-2,15.8µM*,u,7.4%,u
Cc1ccc(-c2nc3cc(C)c(Br)c(C)n3c2Cc2cccc(F)c2)cc1,-7.0%,10.3µM*,x,7.31µM*
CCc1nc(Nc2ccc(F)c(Cl)c2)c2c3c(sc2n1)CCCC3,u,5.8µM*,x,5.8µM*
Cc1cccc(N2C(=O)CC(Sc3nnc(C)s3)C2=O)c1 (centres undefined),2.9%,6.51µM*,1.7%,5.17µM*
COc1ccc2c(c1)C(=NN)c1cc(OC)ccc1-2,0.3%,u,1.9%,16.4µM*
CC(=O)Nc1ccc(-c2ccnc3c2CC(C(=O)NCCc2ccccc2)O3)cc1 (centres undefined),4.1%,u,x,u
CCC(C)NC(=S)Nc1ccc2nc(N3CCOCC3)cc(C)c2c1 (centres undefined),3.4%,u,x,u
Cc1ccc2cc(CN(CCN(C)C)C(=O)Nc3ccc(Cl)cc3)c(=O)[nH]c2c1,0.0%,16.4µM*,0.0%,u
Cc1nc2c(cc1C(=O)N/N=C/c1ccc([N+](=O)[O-])cc1)c(=O)n(C)c(=O)n2C,-3.3%,-23.5%,-0.6%,-21.7%
O=C(CSc1nnc(-c2ccco2)o1)N1CCCCC1,x,-5.1%,x,-18.4%
COC(=O)C1=C(C)N(CC2CC2)C(=O)N[C@H]1c1ccc(Br)cc1,1.7%,u,2.5%,23.1µM*
CCOC(=O)N1CCN(C(=O)CS(=O)(=O)c2cn(Cc3ccc(Cl)cc3)c3ccccc23)CC1,3.6%,16.4µM*,8.7%,23.1µM*
O=C1C=C(NCc2ccco2)C2(CCCCC2)O1,-2.7%,-4.4%,-4.5%,3.1%
COc1ccc(C(=O)NC2CCCc3ccccc32)cc1[N+](=O)[O-] (centres undefined),-1.6%,3.66µM*,0.5%,5.17µM*
CCCc1nnc(NC(=O)c2nc(S(=O)(=O)Cc3cccc(C)c3)ncc2Cl)s1,0.7%,u,4.9%,u
COc1ccc([C@@H]2[C@@H]3C(=O)N(C(C)(C)C)C(=O)[C@@H]3[C@]3(Cc4ccccc4)C(=O)N(c4cccc(Cl)c4)C(=O)N23)cc1,1.4%,u,x,-19.5%
COc1ccccc1-c1cc(-c2ccccc2)nc(=O)[nH]1,4.0%,-3.2%,x,-10.2%
O=S(=O)(NCc1cn2ccsc2n1)c1ccc(Oc2ccccc2)cc1,1.2%,10.3µM*,5.9%,9.2µM*
COC(=O)N/N=C/c1cc(N=Nc2ccccc2Cl)ccc1O,0.5%,u,6.0%,u
CC(C)c1ccc(NC(=O)C2CCN(S(=O)(=O)c3cccc4nonc34)CC2)cc1,0.6%,-24.0%,-0.9%,-18.4%
